Hits are enriched below; roughly 6.9% of the tested compounds scored in any of these assays.
PLK1 PBD inh – qHTS for Inhibitors of PLK1-PDB (polo-like kinase 1 - polo-box domain): Primary Screen; AID 720504, 2013; Plk1 PBD binding of FITC phosphopeptide, fluorescence polarization; Serine/threonine-protein kinase PLK1 (Homo sapiens), P53350; Potency, µM, inactives show max response, negative = inhibition, usual class: inhibitors; 360,000 tested, 2.8% active; further: series mostly up to about 57 µM; on the % scale 0 is the no-effect control and ±100 the full control effect; nearly all actives have a fitted effect of over 65% in size
L3MBTL1 inh – qHTS Assay for the Inhibitors of L3MBTL1; Lethal(3)malignant brain tumor-like protein 1 (Homo sapiens), Q9Y468; AlphaScreen L3MBTL1–H3K9me1 peptide binding; Potency, µM (series often up to 57.1 µM), for inactives: at the top dose activity, negative = inhibition, hits mostly inhibitors; 230,000 tested, 0.66% active; further: on the % scale 0 is the no-effect control and ±100 the full control effect; nearly all actives have a fitted effect of over 60% in size
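First, the protein-peptide complex forms for 30 min at room temperature (L3MBTL1 50 nM, biotinylated H3K9me1 peptide 75 nM). Next, compounds are pin-transferred and incubated 30 min. Finally, AlphaScreen beads are added and read after 30 min.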
JMJD2A Tudor – qHTS Assay for Inhibitors of JMJD2A-Tudor Domain; Lysine-specific demethylase 4A (Homo sapiens), O75164; AlphaScreen JMJD2A-Tudor / H3K4me3 peptide binding; Potency, µM (series often up to 114 µM), inactives show at the highest dose activity change, negative = inhibition, usual class: inhibitors; 390,000 tested, 4.4% active; AID 504339, 2011; further: on the % scale 0 is the no-effect control and ±100 the full control effect; nearly all actives have a fitted effect of over 50% in size
VDR inh – Inhibitors of the vitamin D receptor (VDR): qHTS; Vitamin D3 receptor (Homo sapiens), P11473; VDR-SRC2-3 peptide fluorescence polarization, 2 h; Potency, µM, for inactives: max response, negative = inhibition, hits mostly inhibitors; 400,000 tested, 0.93% active; further: on the % scale 0 is the no-effect control and ±100 the full control effect
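Inhibition of the VDR/SRC2-3 peptide interaction is quantified by fluorescence polarization. Compounds (23 nl, pintool) incubate with the reagents for 2 hours at ambient room temperature.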
HP1b binding inh – HTS for Inhibitors of HP1-beta Chromodomain Interactions with Methylated Histone Tails. AID 540317, 2011. Potency, µM (doses to about 114 µM), for inactives: top-dose activity change, negative = inhibition, actives largely listed as inhibitors. 390,000 tested, 0.56% active. AlphaScreen HP1-beta / biotin-H3K9me3 peptide binding; further: nearly all actives have a fitted effect of over 70% in size
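Compound inhibition of the preformed complex between 50 nM HP1-beta and 50 nM biotinylated H3K9me3 peptide was read by AlphaScreen. Buffer was PBS pH 7.4 with 0.01% Tween-20. Incubations ran 30 min at room temperature, with 10 ug/mL donor/acceptor beads.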
BAZ2B inh – qHTS Assay for Inhibitors of BAZ2B; AID 504333, 2011; AlphaScreen BAZ2B-H3K14Ac peptide displacement; 360,000 tested, 4.4% active; Potency, µM (doses to about 114 µM), inactives show at the highest dose activity change, negative = inhibition, actives largely listed as inhibitors; Bromodomain adjacent to zinc finger domain protein 2B (Homo sapiens), Q9UIF8; further: on the % scale 0 is the no-effect control and ±100 the full control effect; nearly all actives have a fitted effect of over 60% in size
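Protein-peptide AlphaScreen: BAZ2B 50 nM, b-H3K14Ac 50 nM, 1x PBS pH 7.4 + 0.01% Tween-20. Preincubation 30 min RT; cpd 30 min RT (top 110 uM); beads 20 min RT, light-protected.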
An asterisk follows results filed as active; ? = inconclusive; nt = no result shown; [ ] = dose if it differs, or a comment. The call rests on the fitted dose curve; in most records, active means well fitted curve in the direction sought with a large enough effect; inconclusive means small, poorly fitted or top-dose-only effect, or another doubt; inactive means no such curve, though single readings can be large; an effect the other way counts as inactive or inconclusive. Potency means the concentration at half of the fitted maximal effect.

SMILES | PLK1 PBD inh | L3MBTL1 inh | JMJD2A Tudor | VDR inh | HP1b binding inh | BAZ2B inh
O=[N+]([O-])c1cccc(S(=O)(=O)NCCCn2ccnc2)c1 | -10.6% | -1.4% | -23.0% | -19.4% | 1.2% | 50.1µM*
CCOC(=O)C1(Cc2ccc(Cl)cc2)CCN(C(=O)CCc2ccncc2)CC1 | -8.2% | -4.3% | -4.2% | 2.9% | 36.3% | 4.8%
Cc1sc(/C=C2\C(=O)ON=C2c2ccccc2)cc1Br | nt | 8.4% | nt | nt | nt | -7.8%
N#Cc1c(-c2ccccc2)cc(-c2ccccc2)nc1SCC(O)CS(=O)(=O)Cc1ccc(Cl)cc1 (stereo not drawn) | nt | nt | ? | 28.2µM* | ? | -13.7%
Cc1ccc(C2c3c(oc4ccccc4c3=O)C(=O)N2c2nnc(C)s2)cc1 (stereo not drawn) | nt | nt | -4.3% | 9.5% | 70.3% | 1.4%
CCN(CC)C(=O)c1sc(NC(=O)c2cc(-c3ccc(C)s3)nc3ccccc23)c(C(=O)OC)c1C | 15µM* | 1.2% | 3.5% | -29.4% | -11.1% | 1.1%
CN(C(=O)CC1C(=O)NCCN1Cc1ccccc1C(F)(F)F)C1CCOCC1 (stereo not drawn) | 10.6µM* | nt | ? | ? | 17.5% | -5.0%
CCN1C(=O)[C@H]2[C@@H](c3ccc(-c4ccc(OC)cc4)cc3)N[C@@](CC(C)C)(C(=O)OC)[C@H]2C1=O | -4.5% | -6.9% | -15.2% | -4.8% | 34.0% | -4.8%
Cc1ccc(S(=O)(=O)c2nc(-c3cccc(Cl)c3)oc2NCc2ccccc2)cc1 | nt | nt | -31.8% | 6.6% | 10.6% | -19.2%
N#Cc1ccc(S(=O)(=O)N2CCC(C(=O)Nc3cccc(C(=O)NC4CC4)c3)CC2)cc1 | 3.4% | -4.1% | 13.2% | 10.1% | 29.8% | 3.8%
COc1cccc(C(c2nnnn2Cc2ccco2)N2CCN(Cc3ccccc3)CC2)c1OC (stereo not drawn) | 8.4% | -19.3% | -10.5% | -13.3% | 28.1% | 50.1µM*
CSc1nnc(-c2ccccc2)n1C | -10.3% | -1.8% | -7.7% | -10.8% | 9.4% | -1.7%
CCC(C)c1ccccc1OCCCCN1CCCC1 (stereo not drawn) | 5.8% | ? | 3.16µM* | -12.3% | -10.9% | ?
CN(C)c1ccc(C(=C2C=CC(=[N+](C)C)C=C2)c2c(O)c(S(=O)(=O)[O-])cc3cc(S(=O)(=O)O)ccc23)cc1 | nt | nt | nt | 87.7% | nt | nt
O=C(O)c1c(C(=O)N2N=C3/C(=C/c4ccccc4)CCCC3C2c2ccccc2)cccc1[N+](=O)[O-] (stereo not drawn) | ? | -3.4% | -21.4% | -8.1% | 16.3% | ?
Cc1cc2c(s1)c1cnn(Cc3cccc(Cl)c3)c(=O)c1n2C | nt | nt | -32.2% | nt | nt | nt
COc1ccc(NS(=O)(=O)c2ccccc2C(=O)O)cc1 | nt | nt | -10.6% | nt | nt | nt
O=C(O)c1ccccc1NC(=O)c1ccccc1Nc1ccccc1 | 29.9µM* | nt | ? | -3.1% | 21.5% | -8.5%
COCCCNc1nc2c(c(=O)n(Cc3ccccc3)c(=O)n2C)n1C | nt | nt | -7.6% | 5.5% | 44.2% | -16.6%
CN(CCOc1ccc(Cl)cc1)CC(O)c1ccccc1 (stereo not drawn) | 0.9% | nt | 1.12µM* | -9.8% | 70.8µM* | 20µM*
CC1CCCN(CCC(=O)c2ccc(Br)cc2)C1 (stereo not drawn) | 3.36µM* | -0.1% | -16.0% | 79.4µM* | 18.6% | 4.8%
CC1CC(Nc2cccc(O)c2)=CC(=O)O1 (stereo not drawn) | -5.8% | nt | 3.9% | 28.0% | 18.0% | -15.5%
Cc1n[nH]c(=S)n(NC(=O)CC(=O)Nn2c(=S)[nH]nc(C)c2=O)c1=O | 3.3% | ? | 79.4µM* | -1.5% | 42.0% | 39.8µM*
CCCC1S/C(=N/N=C/c2cccs2)NC1=O (stereo not drawn) | 16.8µM* | 10.3% | -28.1%[11.4 µM] | 5.6% | 5.8% | -2.7%

Source: PubChem BioAssay (National Center for Advancing Translational Sciences (NCATS))
